About 83,000 compounds went through this panel and 20% of them were active in at least one assay; those are over-represented in the sample as a whole.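 Single-concentration screen, 48 h exposure, 96-well plates. Endpoint: percent growth. Below 10 = active.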 A number with no mark means an inactive call. Activity calls are given as the source filed them.
These molecules were tested on NCI-H522 lung (assay: NCI-60 one-dose screen, 48 h (100 = growth as untreated, 0 = no growth, -100 = all killed)). Conditions: 10 µM unless noted.
Molecule `Cn1cc(-c2ccc3c(Nc4cccc(NC(=O)Nc5cccc(F)c5)c4)ncnc3c2)cn1` has a growth of 26.5%.
`CC(C)(C)n1cc(-c2ccnc(NCCNS(=O)(=O)c3ccc(C(F)(F)F)cc3)c2)c(-c2ccccc2)n1` was tested, and the growth was 85.9%.
`Cc1nn(C)c2ncnc(Nc3ccccc3Br)c12` gave a growth of 98.7%.
In the case of `COc1ccc(C(=O)C2OC3=C(C(=O)CC(C)(C)C3)C2c2cccc(Oc3ccccc3)c2)cc1` (centres undefined), the growth is reported as 76.3%.
`O=C(Nc1ccc2[nH]ncc2c1)c1csc(Nc2ccccc2)n1` was tested, and the growth was 17.5%.
`c1ccc(-c2cn3nc(-c4c[nH]c5ccccc45)sc3n2)cc1` showed a growth of 61.2%.
Work on `COc1cc(OCc2cccc(-c3ccccc3)c2C)cc(OC)c1CN1CCCCC1C(=O)NCCOCCOCCN` (centres undefined) yielded a growth of 93.3%.
`COc1cc(OC)cc(C(=O)Nc2cnc(Nc3ccc(N4CCOCC4)nc3)nc2Oc2ccc(C(F)(F)F)cc2)c1` showed a growth of 77.1%.
In the case of `Cc1ccc(-c2nc(C#N)c(S(=O)(=O)n3nc(C)cc3N)o2)cc1`, the growth is reported as -15.8% (active).
`CCN1CCN(CCOc2ccc(CNc3ccc4nc(CCC5CCCCC5)[nH]c4c3)cc2)CC1` showed a growth of 32%.
`COc1ccc(NC(=O)c2ccc(NC3=C(c4ccc(Cl)cc4)C(=O)NC3=O)cc2)cc1` showed a growth of 45.2%.
Work on `CC(=O)OCCOc1cc(Cl)c(Cl)cc1Cl` yielded a growth of 86.6%.
Work on `Oc1ccc(C(c2ccc(O)cc2)c2ccc(Cl)cn2)cc1` yielded a growth of 57.6%.
In the case of `CCCS(=O)(=O)Nc1cccc(Nc2ncnc3cc(NC(=O)CCl)ccc23)c1Cl`, the growth is reported as -60% (active).

From PubChem BioAssay (NCI)
